This is part of a sample that, as a whole, favours compounds with a hit. Of some 83,000 tested, about 20% had one in any assay.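 Assay: single dose, 48 h. Readout: percent growth (0 = no net growth; negative = cell death). Active: <10.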 Activity calls are given as the source filed them.

The assay concerns HL-60(TB) leukemia. As to the kind of experiment: NCI-60 one-dose screen, 48 h (100 = growth as untreated, 0 = no growth, -100 = all killed). Particulars: 10 µM unless noted.
For `O=c1c2cc(F)ccc2sc2c(NCCCN3CCCC3)nc3ccccc3c12`, the growth is 13.9% (inactive).

Regarding `COc1ccc(C(c2cc(OC)c(OC)c(OC)c2)n2cncn2)cc1O` (stereo not given), the growth is -32.5% (active).

For the compound `COC(=O)C(C)Oc1ccc(OC#N)cc1` (stereo not given), the growth is 46.1% (inactive).

Take `COc1cc(C(=C2O[C@@H]([C@H]3COC(C)(C)O3)[C@H]3OC(C)(C)O[C@@H]23)c2cc(OC)c(OC)c(OC)c2)cc(OC)c1OC`: the growth was 107% (inactive).

On to `COc1ccc2c(c1)cn1c3ccc(O)cc3[nH]c(=O)c21`, for which the growth was -21.7% (active).

For the compound `COc1ccc(NC(=O)c2sc3nc(C)c(C(=O)c4ccc(OC)cc4)cc3c2N)cc1`, the growth is 6.31% (active).

Consider `O=C(CCl)Oc1ccc(OC(=O)CCl)cc1`, for which the growth was 8.83% (active).

With `CC(C)C1=NOC(=O)C1=Cc1cn(-c2ccccc2)nc1-c1ccc(F)cc1`, the growth is -34.9% (active).

Turning to `O=C1c2c(c3c4ccccc4n(CCCCCCN4CCOCC4)c3c3[nH]c4ccccc4c23)C(=O)N1O`, the growth is 77.7% (inactive).

`CCCNCC(=O)Nc1ccc(C(=O)OC(C)(C)CC)cc1`: the growth is 89.8% (inactive).

As to `O=c1c2ccccc2oc2ccc(OCCCCCCN3CCCCCC3)cc12`, the growth was -47.9% (active).

As for `N#Cc1c(-c2ccc(Br)cc2)nc2c(N=Nc3ccc(S(N)(=O)=O)cc3)c(N)nn2c1N`, the growth was 38.1% (inactive).

Turning to `COc1cc(-c2nn(C(=O)NCCN3CCN(C)CC3)cc2-c2ccncc2)ccc1Cl`, the growth is 93.2% (inactive).

Consider `CN1CCC(CNc2cc(C3(C(=O)Nc4cc(C(=O)Nc5ccc(Cl)c(C(F)(F)F)c5)ccc4F)CC3)ncn2)CC1`, for which the growth was -7.85% (active).

Regarding `CCCCOC(=O)/C=C\C(=O)NC(N)=O`, the growth is 56.8% (inactive).

Turning to `CN1CCN(c2ccc3nc(-c4ccc5nc(-c6ccc(OCCC(C)(C)C)cc6)[nH]c5c4)[nH]c3c2)CC1`, the growth is 10.5% (inactive).

As to `Nc1c(C(=O)C[C@@H](N)CO)ccc2c1C(=O)CCO2`, the growth was 51.9% (inactive).

Consider `CCN(CC)CCOc1nc2ccccc2c2c1-c1ccc(OC)cc1C2=O`, for which the growth is 9.1% (active).

Turning to `CC(C)c1ccc(C(=O)Nc2sc3c(c2C#N)CCC(=O)C3)cc1`, the growth is -16.7% (active).

On to `O=C1C(=O)c2c(nc3ncccn23)-c2ccccc21`, for which the growth is -51% (active).

`Nc1c(C(=O)c2ccccc2)sc2nc(-c3cc4ccccc4o3)cc(-c3ccc(Cl)cc3)c12`: the growth is 114% (inactive).

Regarding `O=C1/C(=C/c2cn(-c3ccccc3)nc2-c2ccccc2)SC(=S)N1C1CCCCC1`, the growth is 116% (inactive).

Turning to `COc1cc(/C=N/NC(=O)c2ccc(C)nc2)cc(OC)c1OC`, the growth is 56% (inactive).

As for `CC(=O)c1ccc(NC(=O)CSc2nnc(-c3cc(-c4ccc(Cl)cc4)nc4ccccc34)o2)cc1`, the growth is 91.3% (inactive).

With `CC1(C)N=C(N)N=C(N)N1c1cccc(OCCOc2cccc([N+](=O)[O-])c2)c1`, the growth is 17.6% (inactive).

For `Cc1ccc(NC(=O)Cc2ccc(/C=C/C(=O)c3ncc[nH]3)cc2)cc1`, the growth was 27.5% (inactive).

As to `CCCCC/C=N/Nc1nc(C)cc(=O)[nH]1`, the growth is 108% (inactive).

Turning to `CCCNC(=O)Oc1ccc(/C(=C(/CC)Cc2ccccc2)c2ccc(OCCN(CC)CC)cc2)cc1`, the growth was 53.3% (inactive).

On to `COc1ccc(-c2nnc3n(C)c(=O)c4ccccc4n23)cc1O`, for which the growth is -22% (active).

As for `CCCCc1ccc(C(N)=O)nc1`, the growth is 88.2% (inactive).

`O=C1NC(=O)C(Cc2ccccc2)(Cc2ccccc2)N1`: the growth is 122% (inactive).

Regarding `CCCCCOC(=O)c1c(C)[nH]c(/C=C2\N=C(c3ccc[nH]3)C=C2OC)c1C`, the growth was -14.7% (active).

For `CNc1ccc(CSc2ccc(C)cc2)cc1`, the growth is 11.8% (inactive).

Regarding `COc1cc(/C=N/OC(=O)Nc2ccccc2)cc(OC)c1OC`, the growth was 99.2% (inactive).

In the case of `CCN(CC)Cc1cc(Nc2nc(NC3CCC(N(C)C)CC3)c3ccccc3n2)ccc1OC` (stereo not given), the growth is 69% (inactive).

For `O=C(/C=C\c1ccc(NCc2ccc(C(=O)O)cc2)cc1)CCl`, the growth is 97.7% (inactive).

Regarding `Cc1csc(NC(c2ccc(Br)cc2)c2c(C)nc3ccccn23)n1` (stereo not given), the growth was 102% (inactive).

Regarding `COc1cc2cc(Oc3ccc(NC(=O)Nc4ccc(C(F)(F)F)cc4)cc3)c(C)nc2cc1OC`, the growth was 75.3% (inactive).

With `c1ccc2cc(Cn3c(-c4cccc5ccccc45)[n+](Cc4ccc5ccccc5c4)c4c5ccccc5c5ccccc5c43)ccc2c1`, the growth was -54.6% (active).

For the compound `C#CC#CC#CC#CC#CC#CC#CC#CC[C@H]1OC[C@@H](COC(=O)O[C@@H](C(=O)O[C@H]2C[C@@]3(O)[C@@H](OC(=O)c4ccccc4)[C@@H]4[C@]5(OC(C)=O)CO[C@@H]5C[C@H](O)[C@@]4(C)C(=O)[C@H](OC(C)=O)C(=C2C)C3(C)C)[C@@H](NC(=O)c2ccccc2)c2ccccc2)O1`, the growth is 6.5% (active).

The values are drawn from PubChem BioAssay (NCI).
